Measurements as given in PubChem BioAssay (Tox21).
Results filed as inconclusive are left out. A call without a number means that no potency is given here. Active and inactive are the calls of the source. Calls come from the whole dose curve; as a rule, active = well fitted inhibition curve with a large enough effect in the repeat runs; inconclusive = weak or mixed curves; inactive = flat fitted curve, though single readings scatter.

What follows are compounds tested against Voltage-gated inwardly rectifying potassium channel KCNH2 (Homo sapiens) (UniProt Q12809) (assay: Human Ether-a-go-go-Related Gene (hERG) channel small molecule antagonists: fluorescence cell-based qHTS assay (AID 1671200; note: nearly all actives have a fitted effect of over 50% in size)). Settings: hERG-U2OS cells, FluxOR thallium flux fluorescence; series mostly up to 76.8 µM.
Text: National Center for Advancing Translational Sciences [NCATS]
U.S. Environmental Protection Agency [EPA]
National Institutes of Environmental Health Sciences [NIEHS]
National Toxicology Program [NTP]
U.S. Food and Drug Administration [FDA]
Mutations in the hERG channel cause Long QT (LQT) syndrome. LQT syndrome is a cardiac disorder which can cause ventricle arrhythmia and sudden death. Additionally, compounds which block the hERG channel can cause acquired LQT syndrome. Several FDA approved drugs have been removed from the market due to their hERG blocking activity. A cell-based hERG channel inhibition assay can be used to screen chemical compounds that inhibit hERG channel. This assay measures hERG channel activity using thallium ions as surrogate ions to measure potassium into the cells.
Tox21 Assay Protocol Summary:
hERG-U2OS cells were resuspended in culture medium and dispensed into 1536-well, black wall/clear-bottom plates at 1000cells/well/3uL using a Multidrop Combi dispenser (Thermo Fisher, Waltham, MA). After plates were incubated at 37 C overnight, 3 uL of Loading Buffer provided by FluxOR II Potassium Ion Channel Assay kit (Thermo, Carlsbad, CA) was added to each well. The assay plates were then incubated at room temperature in the dark for 1h. […] After the assay plates were incubated at room temperature for 10 min, 1 uL of Stimulus Buffer provided by FluxOR II Potassium Ion Channel Assay kit was added into each well and fluorescence intensity (480nm excitation/540nm emission) was continuously measured for 2 min at 1 second intervals using a Functional Drug Screening System (FDSS) 7000EX kinetic plate reader (Hamamatsu, Japan).
Potency is the fitted concentration of half-maximal effect.

Voltage-gated inwardly rectifying potassium channel KCNH2 (Homo sapiens), sequence (Q12809 whole entry, looked up): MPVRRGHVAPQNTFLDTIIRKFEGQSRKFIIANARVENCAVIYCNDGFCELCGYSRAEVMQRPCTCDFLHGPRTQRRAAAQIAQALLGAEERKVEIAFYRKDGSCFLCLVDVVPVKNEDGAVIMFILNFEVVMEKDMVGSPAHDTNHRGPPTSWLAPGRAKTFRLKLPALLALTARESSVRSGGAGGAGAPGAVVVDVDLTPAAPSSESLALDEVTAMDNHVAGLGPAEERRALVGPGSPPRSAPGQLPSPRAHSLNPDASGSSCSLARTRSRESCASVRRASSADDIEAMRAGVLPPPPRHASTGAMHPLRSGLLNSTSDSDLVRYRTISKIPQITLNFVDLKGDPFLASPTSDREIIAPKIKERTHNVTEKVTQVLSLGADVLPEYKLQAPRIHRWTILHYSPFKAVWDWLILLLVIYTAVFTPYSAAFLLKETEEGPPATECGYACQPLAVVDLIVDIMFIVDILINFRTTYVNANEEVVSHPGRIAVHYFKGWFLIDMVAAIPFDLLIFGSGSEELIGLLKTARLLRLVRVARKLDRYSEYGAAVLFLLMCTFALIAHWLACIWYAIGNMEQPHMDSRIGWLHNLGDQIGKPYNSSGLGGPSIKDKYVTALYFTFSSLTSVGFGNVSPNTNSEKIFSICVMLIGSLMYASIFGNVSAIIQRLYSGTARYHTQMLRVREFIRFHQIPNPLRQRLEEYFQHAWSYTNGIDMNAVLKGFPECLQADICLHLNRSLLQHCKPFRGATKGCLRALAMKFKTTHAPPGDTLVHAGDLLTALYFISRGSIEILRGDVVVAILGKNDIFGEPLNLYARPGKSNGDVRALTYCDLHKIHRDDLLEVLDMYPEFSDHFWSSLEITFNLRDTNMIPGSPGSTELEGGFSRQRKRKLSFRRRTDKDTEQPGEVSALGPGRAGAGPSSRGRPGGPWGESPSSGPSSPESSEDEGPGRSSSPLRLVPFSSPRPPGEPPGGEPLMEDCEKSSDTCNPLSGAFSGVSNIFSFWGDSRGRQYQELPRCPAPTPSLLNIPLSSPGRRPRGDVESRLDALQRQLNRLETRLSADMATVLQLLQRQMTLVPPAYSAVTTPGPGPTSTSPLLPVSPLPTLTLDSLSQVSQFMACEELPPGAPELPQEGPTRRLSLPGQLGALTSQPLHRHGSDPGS

Compound | Potency | activity change, negative = inhibition
C=C(C)CCO | inactive | –
Cc1c[nH]c(=O)[nH]c1=O | inactive | –
CN1CCN(c2ccccc2/C=C2\SCCN(c3ccc(Cl)c(Cl)c3)C2=O)CC1 | 2.19 µM (active) | –
CCOc1nc(F)cc2nc(S(=O)(=O)Nc3c(Cl)cccc3C(=O)OC)nn12 | inactive | –
CCOC(=O)[C@H](O)[C@@H](O)C(=O)OCC | inactive | –
CC(C)(C)C1=CC(=O)C(C(C)(C)C)=CC1=O | inactive | –
c1ccc2c(c1)-c1ccc3ccc4cccc5cc-2c1c3c45 | inactive | –
CN[C@H]1CC[C@@H](c2ccc(Cl)c(Cl)c2)c2ccc(S(N)(=O)=O)cc21 | 9.77 µM (active) | –
O=C(NCc1ncc(C(F)(F)F)cc1Cl)c1c(Cl)cccc1Cl | inactive | –
CCN(CC)c1ccc(N=Nc2ccccc2)cc1 | inactive | –
C=CC(=O)O[C@H]1C[C@@H]2CC[C@@]1(C)C2(C)C | inactive | –
O=[N+]([O-])c1ccc(O)c2ncccc12 | inactive | –
CCCCCCCCSCc1cc(C)c(O)c(CSCCCCCCCC)c1 | inactive | –
Nc1cc([N+](=O)[O-])cc(Cl)c1O | inactive | –
CSc1nnc(C(C)(C)C)c(=O)[nH]1 | inactive | –
O=C1OC(O)C(C(Cl)Cl)=C1Cl (stereo not given) | inactive | –
CC1(C)[C@H]2CC[C@]1(C)C(=O)C2 | inactive | –
CC(C)=CCC[C@H](C)CC=O | inactive | –
CCCOC(=O)c1ccc(O)cc1 | inactive | –
C=C[Si](C)(C)Cl | – | -2.91% [at 6.97 µM] (inactive)

Compound | Potency | activity change, negative = inhibition
C=CC(=O)OCC(Br)CBr (stereo not given) | inactive | –
CCC1(C)C(=O)N(Cl)C(=O)N1Cl (stereo not given) | inactive | –
O=C1OC2(c3ccccc31)c1ccc(O)c(Br)c1Oc1c2ccc(O)c1Br | 34.7 µM (active) | –
O=C(Cl)c1ccc(Cl)cc1Cl | inactive | –
CCN(CC)c1ccc2c(c1)Oc1cc(N(CC)CC)ccc1C21OC(=O)c2ccccc21 | inactive | –
C=CC(=O)OCCOC1C2CCC1C1CC=CC12 (stereo not given) | – | 2.03% [at 15.8 µM] (inactive)
C=CC(C)(C)O | inactive | –
C=CCc1cc(S(=O)(=O)c2ccc(O)c(CC=C)c2)ccc1O | inactive | –
COc1cc(OC)nc(NC(=O)NS(=O)(=O)Nc2ccccc2C(=O)N(C)C)n1 | inactive | –
CC(C)(C)c1ccc(OC2CCCCC2O)cc1 (stereo not given) | inactive | –
Nc1cc([N+](=O)[O-])ccc1Cl | inactive | –
CCN(CCC#N)c1ccc(N=Nc2ccc([N+](=O)[O-])cc2)cc1 | inactive | –
C/C=C/C(=O)OCC(C)C | inactive | –
CC(c1cc(C(C)(C)C)cc(C(C)(C)C)c1O)c1cc(C(C)(C)C)cc(C(C)(C)C)c1O | inactive | –
CCCCCc1ccc(O)cc1 | inactive | –
O=C(Nc1ccc([N+](=O)[O-])cc1)Nc1ccc([N+](=O)[O-])cc1 (tested in a mixture with another compound) | inactive | –
CC(O)(c1ccc(Cl)cc1)c1ccc(Cl)cc1 | 49 µM (active) | –
CC(C)c1ccc2sc3ccccc3c(=O)c2c1 | inactive | –
O=C1CCC(=O)N1 | inactive | –
CSc1ccc(O)cc1C | inactive | –
